Test results as given in the supplement of paper PMC6555819.

Legend:
Test in all cases: PBM binding z-score (relative to random genomic background probes); higher = stronger binding; sequences stand for … in GC…GCGATTGACAGCGTAGAATGAAGG
[1] = test system: FXR:RXRa (NR concentration 270 nM, RXRa partner concentration 90 nM)
Method in brief: (§1)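 Binding z-scores were set against random background probes. The data came from custom Agilent 4×180K protein-binding microarrays carrying double-stranded probes with 34-nt variable regions, incubated 1 h with ligand-free nuclear receptor dimers. Partner-specific antibodies detected binding, and scanned fluorescence was regression-normalized.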

[2] = test system: LXRa:RXRa (NR concentration 270 nM, RXRa partner concentration 90 nM)
Method in brief: as §1

[3] = test system: LXRa homodimer (NR concentration 270 nM)
Method in brief: as §1

[4] = test system: LXRb:RXRa (NR concentration 270 nM, RXRa partner concentration 90 nM)
Method in brief: as §1

[5] = test system: LXRb homodimer (NR concentration 270 nM)
Method in brief: as §1

[6] = test system: PPARa:RXRa (NR concentration 270 nM, RXRa partner concentration 90 nM)
Method in brief: as §1

[7] = test system: PPARg:RXRa (NR concentration 180 nM, RXRa partner concentration 90 nM)
Method in brief: as §1

[8] = test system: PPARg:RXRa 270nM:90nM, anti-RXR (NR concentration 270 nM, RXRa partner concentration 90 nM)
Method in brief: as §1

[9] = test system: PPARg:RXRa 30nM:10nM, anti-RXR (NR concentration 30 nM, RXRa partner concentration 10 nM)
Method in brief: as §1

[10] = test system: PPARg:RXRa 90nM:30nM, anti-RXR (NR concentration 90 nM, RXRa partner concentration 30 nM)
Method in brief: as §1

[11] = test system: PPARg:RXRa DBDmut IVT, anti-RXR (DBD mutation: RXRa K156A/R161A, NR concentration 270 nM, RXRa partner concentration 90 nM)
Method in brief: as §1

[12] = test system: PPARg:RXRa IVT, anti-PPARg (NR concentration 270 nM, RXRa partner concentration 90 nM)
Method in brief: as §1

[13] = test system: PPARg DBDmut:RXRa IVT, anti-PPARg (DBD mutation: PPARg1 K132A/R137A, NR concentration 270 nM, RXRa partner concentration 90 nM)
Method in brief: as §1

[14] = test system: PPARg DBDmut IVT, anti-PPARg (DBD mutation: PPARg1 K132A/R137A, NR concentration 270 nM)
Method in brief: as §1

[15] = test system: PPARg homodimer (NR concentration 180 nM)
Method in brief: as §1

[16] = test system: PXR:RXRa (NR concentration 270 nM, RXRa partner concentration 90 nM)
Method in brief: as §1

[17] = test system: PXR homodimer (NR concentration 270 nM)
Method in brief: as §1

[18] = test system: RARa:RXR (NR concentration 270 nM, RXRa partner concentration 90 nM)
Method in brief: as §1

[19] = test system: RARa homodimer (NR concentration 270 nM)
Method in brief: as §1

[20] = test system: RARb:RXRa (NR concentration 270 nM, RXRa partner concentration 90 nM)
Method in brief: as §1

Sequence	PBM binding z-score [1]	PBM binding z-score [2]	PBM binding z-score [3]	PBM binding z-score [4]	PBM binding z-score [5]	PBM binding z-score [6]	PBM binding z-score [7]	PBM binding z-score [8]	PBM binding z-score [9]	PBM binding z-score [10]	PBM binding z-score [11]	PBM binding z-score [12]	PBM binding z-score [13]	PBM binding z-score [14]	PBM binding z-score [15]	PBM binding z-score [16]	PBM binding z-score [17]	PBM binding z-score [18]	PBM binding z-score [19]	PBM binding z-score [20]
CCTACTGGGCCATTCACAGGTCATTGATCATATG	0.864	2.27	4.05	2.21	-0.0927	2.62	1.27	2.04	0.468	1.3	4.38	4.07	0.164	0.233	1.37	2.11	0.599	2.4	0.567	2.03
ACAGACTGGTGAGTGAAGGTAACTCAGCTGGACG	-0.31	-0.557	-0.264	-0.755	-0.871	-0.552	0.259	-0.5	-0.557	-0.438	-0.695	-0.409	-0.15	-0.348	0.0199	-0.565	-0.163	-0.434	-0.0964	-0.281
CGAACTAGGTCAATGACAGGACAGTGAATAGTAA	2.8	2.36	0.289	1.59	0.0362	4.34	7.1	6.02	3.52	5.51	8.25	7.96	1.69	1.41	1.62	1.12	-0.0371	1.75	0.354	3.64
ACTAGCAGGCCAAGGGTAACTCAAGATTAGTCCG	-0.105	0.773	-0.457	-0.0796	-0.553	1.83	3.38	4.86	2.86	4.78	0.865	1.67	-0.794	-0.439	0.663	-0.287	-0.127	0.0162	-0.543	0.971
GTACCAAGGTAAATAGGTCGTTGATGAGTAGGCG	0.0892	0.228	-0.0943	0.151	-0.264	1.73	1.37	1.34	0.667	0.78	1.71	2.84	0.778	0.523	0.489	0.181	0.0446	0.634	0.265	0.675
AGAATGAGGTTATTAAGATTAGGGAATTGCGGTC	1.47	1.57	0.419	1.24	0.178	2.61	1.17	1.57	0.697	1.37	2.99	2.43	1.23	0.542	1.01	1.02	0.66	1.52	0.918	1.47
CCGAGTAGGCTATGGGGCATTCAGGCAACGGTGA	-0.882	-1.01	-0.67	-0.799	-1.07	0.341	1.43	2.92	0.549	2.35	0.771	0.867	-0.695	-1.15	-0.376	-0.862	-0.647	-0.583	-0.463	-0.102
TGAATGAGGTTATAAGATCCGGGAACGTTGCAAA	1.15	1.21	-0.3	0.909	-0.0595	2.45	1.01	1.33	0.723	1.15	1.11	1.48	1.46	0.366	0.364	0.692	-0.0533	1.28	-0.21	1.14
TCATATAGGTAAACAGGTGATAGTCCGTAAGTTA	0.91	0.907	0.318	0.806	-0.237	1.73	2.35	3.2	4.04	3.64	4.54	3.86	2.2	1.3	1.51	0.551	0.241	0.892	1.46	0.497
GCTAGCAGGCCATTCGGGTCACTCAATGACGGGC	1.03	0.603	-0.377	0.577	-1.07	1.9	0.695	0.555	-0.392	0.105	1.31	1.58	-0.52	-0.659	0.0772	1.83	1.45	1.71	-0.872	1.96
TCGAGTAGGTTACCAATGGGACATTCAGCTTTCT	0.203	1.04	-0.603	0.366	-0.806	0.841	0.563	1.2	1.11	1.08	2.84	2.43	-0.217	0.266	-0.26	0.0751	-0.84	0.149	-0.599	0.695
CAAACTAGGTCACAGAGGTCAAAGTACGTGCGTA	7.52	6.76	7.47	6.46	2.46	6.64	10.3	8.39	6.94	8.5	8.25	9.23	3.28	3.36	6.01	7.09	11.9	7.54	2.98	5.38
TCGAGTAGGTTAGTCGGGGTATTCAGCCAACATA	0.000404	-0.0351	-0.315	0.411	-0.451	0.421	-0.245	0.44	1.24	0.688	2.12	1.56	-0.225	-0.287	-0.0532	-0.197	-0.205	0.128	-0.0281	0.0838
CCTGCTAGGTCAATGGTCAGCTATAGCAGCTCGC	2.7	2.23	0.0531	1.44	0.0202	3.06	4.45	4.91	2.6	4.71	4.67	3.79	-0.186	-0.414	1.14	0.849	-0.745	1.57	-0.658	3.75
ATATGTAGGTTAGCTGGGGTCATTCGGACTAGGC	4.85	5.8	3.75	4.73	1.58	5.11	5.79	5.43	3	4.4	6.85	6.3	3.21	1.98	4.23	6.74	5.39	6.34	1.19	3.05
CCTGCTAGGTCAATGGTCACCTAAAGCAGCTCGC	3.09	2.46	0.104	1.86	-0.189	3.68	5.66	5.88	3.3	5.26	3.93	4.42	0.106	-0.848	1.21	1.24	-0.353	2.13	-0.122	3.96
GCATATAGGTAATACAAGGTGAAACTCCGATTGT	1.27	2.79	0.554	0.988	-0.38	1.83	1.5	1.04	0.514	0.842	4.64	3.25	1.19	0.842	0.705	0.857	-0.379	1.52	0.524	0.667
TCTATTAGTTGAAGGGCGACCGACGAGTCCGTTT	0.994	1.03	0.292	0.778	0.384	0.661	-0.000303	2.13	3.99	2.9	2.51	0.299	0.865	1.2	0.852	0.655	0.886	0.0781	0.844	0.714
ATCTCTATGTAAAAGTTCAGTGAATCCCGAGGAT	0.48	1.17	1.3	0.915	0.829	2.49	3.27	4.6	3.31	4.95	-0.373	1.21	1.18	0.786	1.41	1.78	1.21	1.08	0.424	2.23
